The panel holds about 83,000 compounds, 20% with a hit somewhere; the sample as a whole holds those more often.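 Compound tested at a single concentration for 48 hours in 96-well plates; a percent growth value below 10 was scored as active.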 Values without a mark were called inactive. The source made the active and inactive calls.
Tested on: SK-OV-3 ovarian
Experiment: NCI-60 one-dose screen, 48 h (100 = growth as untreated, 0 = no growth, -100 = all killed)
Settings: 10 µM unless noted

Question: Which growth does the source give for `CN1CCN(c2nc3scc(-c4ccccc4)c3c(=O)[nH]2)CC1` here?
Answer: The growth was 103%.

Question: For `O=C(COc1cccc(/C=C2\Oc3ccc4ccccc4c3C2=O)c1)c1ccc([N+](=O)[O-])cc1`, which growth is on record?
Answer: The growth was 88.9%.

Question: With `CCCCCCCCCCN1CCC(N2CCCCC2)CC1` as the compound, how does the growth read?
Answer: The growth was 20.9%.

Question: Which growth does the source give for `Nc1nc2c(c(=O)[nH]1)C1(C(=O)Nc3ccccc31)c1c(nc(N)[nH]c1=O)N2` here?
Answer: Its growth is 108%.

Question: Which growth does the source give for `O=c1c2ccccc2c2nccn2c2cc(Cl)ccc12` here?
Answer: The growth was 113%.

Question: For `N#Cc1c(NC(=O)c2ccco2)[n+]([O-])c2cc(Cl)c(Cl)cc2[n+]1[O-]`, which growth is on record?
Answer: The growth was 118%.

Question: How did the growth turn out when `CCOC(=O)N1CCC(N=C2CSc3nnc(-c4cc(C(F)(F)F)cc(C(F)(F)F)c4)n3N2)CC1` was run?
Answer: The growth was 41.4%.

Question: For `CCSCC1CC(O)(c2ccccc2)C(c2ccccc2)C(c2ccc(Cl)cc2)O1` (stereo not given), which growth is on record?
Answer: The growth was 9.49% (active).

Question: With `N#Cc1ccc(-c2csc(Nc3ccc4nc5n(c(=O)c4c3)CCC5)n2)cc1` as the compound, how does the growth read?
Answer: The growth was 176%.

Question: With `CCCCNCCCN(CCCC)CCCNCCCC` as the compound, how does the growth read?
Answer: The growth was 100%.

Question: For `COc1cccc(/C=C2\Cc3ccccc3C2=O)c1`, which growth is on record?
Answer: Its growth is 101%.

Question: With `C(#Cc1ccccc1C#Cc1ccccn1)c1ccc(OCCCCCCOc2ccc(C#Cc3ccccc3C#Cc3ccccn3)cc2)cc1` as the compound, how does the growth read?
Answer: The growth was 80.9%.

Question: `CN(C)c1ccc(-c2nc3ncc(Br)cc3o2)cc1` was tested. Which growth did it give?
Answer: The growth was 94.8%.

Question: Which growth does the source give for `Cc1ccc(S(=O)(=O)N2CCN(C(=O)CSc3nc4ccc(C)cc4[nH]3)CC2)cc1` here?
Answer: Its growth is 114%.

Question: Which growth does the source give for `COC(=O)c1c(NC(=O)CSc2nnnn2-c2ccc(OC)cc2)sc(C)c1C` here?
Answer: The growth was 95.9%.
